Measured values: PubChem BioAssay AID1259313 (Sanford-Burnham Center for Chemical Genomics, 2017)
The whole screen tested about 340,000 compounds, of which about 8,500 (2.5%) were called active.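 Rule for the calls: active = melting temperature shift of at least 10% of the positive control shift, at one fixed dose; inactive = the rest.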 The list comes from a sample in which actives are over-represented; it also holds similar structures and randomly drawn compounds.

test system: Glutamate receptor ionotropic, NMDA 3A (GRIN3A) ligand-binding domain; assay: NR3A LBD thermal stabilization by compounds – biophysical, differential scanning fluorimetry, uHTS, primary screen (AID 1259313); conditions: at 25 µM, hits give high values, 0% = protein alone, 100% = glycine-bound protein

Structure (SMILES) | Tm shift relative to glycine control
O=C(CCl)Nc1ccc(Sc2ccc(NC(=O)CCl)cc2)cc1 | -12.3% (inactive)
Cc1noc(C)c1S(=O)(=O)N(CC(=O)Nc1ccc2c(c1)OCCO2)c1ccc(C(C)C)cc1 | 1.36% (inactive)
Nc1nnn(CC(=O)N/N=C/c2ccccc2)n1 | -2.09% (inactive)
CN(C)S(=O)(=O)c1ccc(C(=O)NCC2(N3CCOCC3)CCCCC2)cc1 | -0.34% (inactive)
CCOc1cccc(SCc2noc(C(=O)NC(C)C)c2C(=O)O)c1 | -0.97% (inactive)
CN(CCc1ccccn1)C1CCCN(S(=O)(=O)c2ccccc2Cl)C1 (stereo not drawn) | -1.11% (inactive)
CC(C)S(=O)(=O)c1csc(NC(=O)Nc2ccc(Cl)cc2)c1Cl | 24.3% (active)
CC(C)C(=O)NCc1cc(-c2ccc(Cl)cc2)no1 | 0.32% (inactive)
Cc1cc2c(=O)n(C)c(SCC(=O)c3cc4ccccc4o3)nc2s1 | -0.65% (inactive)
Cc1ccc(C(=O)/C=C/c2c(C)nn(-c3ccccc3)c2Cl)cc1 | -10.2% (inactive)
Cc1ccc(C(=O)COC(=O)CCN2C(=O)C3C4CCC(C4)C3C2=O)cc1C (stereo not drawn) | 1.5% (inactive)
Oc1ccc2nc(Cc3ccccc3)[nH]c2c1 | -5.45% (inactive)
COc1ccc(NC(=S)N2CCC(NC(=O)c3cccc(F)c3)CC2)cc1 | 1.82% (inactive)
O=C(Nc1ccc(N2CCOCC2)cc1)c1cccc(S(=O)(=O)N2CCOCC2)c1 | 1.57% (inactive)
Fc1cc(F)c2nc(Nc3nc4c(F)cccc4s3)sc2c1 | 17.3% (active)
O=C(O)c1ccccc1-c1ccccc1C(=O)Nc1ccccc1Br | -1.03% (inactive)
COc1ccc(CCNS(=O)(=O)c2cc3c(cc2C)NC(=O)CO3)cc1OC | 2.97% (inactive)
CNC(=O)c1sc(NCc2ccccc2OC)nc1C | 0.18% (inactive)
Cc1cc([N+](=O)[O-])ccc1NC1CCCC1 | 12.8% (active)
COC(=O)C1NN=C(C(=O)c2ccc(Br)cc2)C1c1cccc(Br)c1 (stereo not drawn) | -3.88% (inactive)
Cc1cc(F)ccc1S(=O)(=O)Nc1ncnc2scc(-c3ccc(F)cc3)c12 | 10.2% (active)
CCCc1cc(C(=O)Nc2ccc(Cl)cn2)cs1 | 0.69% (inactive)
C/C=C/C(=O)OCc1csc(CC(=O)Nc2ccccc2C)n1 | -1.3% (inactive)
Cc1ccccc1Nc1scc(-c2ccc(Br)cc2)[n+]1-c1ccccc1C | 0.51% (inactive)

Structure (SMILES) | Tm shift relative to glycine control
COC(=O)C(C)Oc1ccc2c(c1)O/C(=C\c1cccc(Br)c1)C2=O (stereo not drawn) | -2.66% (inactive)
O=C(CN1C(=O)C2C3C=CC(C3)C2C1=O)Nc1nc(-c2ccccn2)cs1 (stereo not drawn) | 17.6% (active)
CC1CN(/C=C/C(=O)C(F)(F)F)CC(C)O1 (stereo not drawn) | 0.33% (inactive)
COCCNC(=O)Cn1cc2c(n1)CCCCC2 | -0.96% (inactive)
C=CCOc1ccc(/C=C2\SC(=S)N(CCC(=O)O)C2=O)cc1 | 1.33% (inactive)
COc1cc(C(C)=O)ccc1OC(C)C(=O)Nc1ccc(S(=O)(=O)N2CCCC2)cc1 (stereo not drawn) | 1.81% (inactive)
CC1CCCN(S(=O)(=O)c2ccc(N(C(=O)c3cnccn3)C(C(=O)NC3CCCCC3)c3cccs3)cc2)C1 (stereo not drawn) | 1.68% (inactive)
NC(=O)C(Cc1ccccc1)NC(=O)C12CC3CC(CC(C3)C1)C2 (stereo not drawn) | 1.38% (inactive)
O=C(/C=C/c1ccco1)Nc1ccc(Oc2ccccc2)cc1 | 2.36% (inactive)
CCN(CC)c1ccc(C(=O)N/N=C(\C)c2cccc(OC)c2)cc1 | 2.58% (inactive)
Fc1c(F)c(C(F)(F)F)c(F)c(F)c1N1CCN(c2ccc3nnc(C(F)(F)F)n3n2)CC1 | 33.4% (active)
CCOC(=O)c1c(-c2ccccc2)oc2cc(Br)c(O)cc12 | 13.8% (active)
O=C(CSc1nn(-c2ccc(F)cc2)c(=S)s1)NC1CCS(=O)(=O)C1 (stereo not drawn) | -1.94% (inactive)
CC(C)c1ccc(NC(=S)NC2CC3C=CC2C3)cc1 (stereo not drawn) | 0.48% (inactive)
CC(/C=N/NC(=O)c1cc(-c2ccc3ccccc3c2)n[nH]1)=C\c1ccco1 | 16.4% (active)
COCC1CCN(C(=O)c2ccc3oc(Cc4ccccc4)nc3c2)C1 (stereo not drawn) | -2.47% (inactive)
Cc1ccc(NC(=O)Cn2c(=O)n(CCC(=O)NC3CCN(Cc4ccccc4)CC3)c(=O)c3ccccc32)cc1 | 0.79% (inactive)
COc1ccc2[nH]c(C(=O)Nc3ccccc3Cl)cc2c1 | 1.25% (inactive)
COc1ccc(Br)cc1CN(C)CC(=O)Nc1cc([N+](=O)[O-])ccc1OC | -12.7% (inactive)
COc1cc2[nH]c(=S)n(Cc3ccc(C)o3)c(=O)c2cc1OC | 13.2% (active)
O=S(=O)(c1cccc(Cn2nnc(-c3ccc(F)cc3)n2)c1)N1CCOCC1 | 0.18% (inactive)
Cc1ccc(NC(=O)c2cccs2)cc1S(=O)(=O)N(C)C | -5.63% (inactive)
O=C(COC(=O)Cn1cnc2ccccc21)Nc1cccc2c1C(=O)c1ccccc1C2=O | -5.74% (inactive)
COc1cc(C2c3cc4c(cc3C(O)C3COC(=O)C23)OCO4)cc(OC)c1OC (stereo not drawn) | 0.33% (inactive)

Structure (SMILES) | Tm shift relative to glycine control
O=C(Nc1ccccc1C(F)(F)F)c1cc(-c2ccc(O)cc2)on1 | 12.7% (active)
COc1ccc2c(C)cc3nnnn3c2c1 | 1.26% (inactive)
O=C(NCc1cccnc1)c1cccc(-c2cc3ccccc3oc2=O)c1 | -2.7% (inactive)
Cc1cccc(OCCC(=O)Nc2cc(S(=O)(=O)N3CCCCC3)ccc2N2CCOCC2)c1 | 6.71% (inactive)
O=c1[nH]c2cccnc2n(CCNc2ncc(C(F)(F)F)cc2Cl)c1=O | -2.11% (inactive)
Nc1nonc1-n1nnc(C(=O)N/N=C/c2c[nH]c3ccccc23)c1-c1ccccc1 | 31.6% (active)
O=C1CSC(c2ccc(Cl)cc2)N1 (stereo not drawn) | 0.65% (inactive)
O=C(Nc1cccc(Br)c1)c1ccc2snnc2c1 | -4.74% (inactive)
Cc1cccc(C(=O)Nc2nnc(Cc3c[nH]c4ccccc34)s2)c1 | -7.42% (inactive)
Cc1ccc(NC(=O)O/N=C/c2cccc([N+](=O)[O-])c2)cc1 | 15.8% (active)
NNC(=O)CNC(c1ccccc1)c1cc(Cl)ccc1NC(=O)c1ccccc1 (stereo not drawn) | 2.13% (inactive)
O=C(c1ccc(F)cc1)N1CCC(n2nnc3ccccc32)CC1 | 3.22% (inactive)
OC(C#CCN1CCOCC1)(c1ccccc1)C1CCCCC1 (stereo not drawn) | 0.88% (inactive)
CCCN1C(=O)C(NS(=O)(=O)c2ccc(N)cc2)(C(F)(F)F)C(C(=O)OC)=C1C (stereo not drawn) | 13.6% (active)
CC(Sc1nc2cc(Cl)ccc2s1)C(=O)Nc1ccc2c(c1)OCO2 (stereo not drawn) | 17.5% (active)
O=C(COC(=O)c1ccc(F)cc1)NCC1COc2ccccc2O1 (stereo not drawn) | 0.36% (inactive)
Cc1cc(C)nc(/N=C2\NC(=O)CC(C(=O)O)N2c2ccc(Cl)cc2Cl)n1 (stereo not drawn) | -1.26% (inactive)
CC(=O)Nc1ccc(S(=O)(=O)N2CCSCC2)cc1 | 0.09% (inactive)
CCOc1ccccc1-c1cc(C(=O)N/N=C(\C)c2cccnc2)c2ccccc2n1 | -0.86% (inactive)
O=C(NC(Cc1c[nH]c2ccccc12)C(=O)O)/C(=C/c1ccco1)NC(=O)c1ccccc1 (stereo not drawn) | 5.13% (inactive)
Cc1ccc(NC(=O)CSc2nc(CSc3ccc(C)cc3)cc(=O)[nH]2)cc1 | -30.2% (inactive)
COc1ccc(CN(C)Cc2nc3cc(OC)c(OC)cc3c(=O)[nH]2)c(OC)c1 | -1.12% (inactive)
O=C(COC(=O)c1ccc(O)cc1O)NC(=O)c1ccccc1 | -11.9% (inactive)
CCC(CC)C(=O)Nc1cccc(C(=O)N2CCCC2)c1 | -2.45% (inactive)

Structure (SMILES) | Tm shift relative to glycine control
Cc1ccc(NC(=O)Nc2ccc3oc(C)nc3c2)cc1 | -7.01% (inactive)
CCn1cc(NC(=O)Nc2ccc(OC)c(OC)c2)c(C(N)=O)n1 | -1.66% (inactive)
Cc1cccc2nc(CNc3ccc(F)cc3)cn12 | -1.65% (inactive)
CC1(C)CC(CNCCC(c2ccc(F)cc2)c2ccco2)CCO1 (stereo not drawn) | 0.16% (inactive)
CCN1C(=O)[C@@H]2[C@@H](c3ccc(-c4cccc(Cl)c4)cc3)N3CCC[C@@]3(C(=O)OC)[C@@H]2C1=O | -0.81% (inactive)
COC(=O)c1cc(Oc2ccc(S(=O)(=O)N3CCOCC3)cc2[N+](=O)[O-])cc(C(=O)OC)c1 | 0.08% (inactive)
CN1CCN(c2ccccc2NC(=O)COc2ccc(C3CCCCC3)cc2)CC1 | 2.39% (inactive)
COc1cc(/C=C/C(=O)OCC(=O)Nc2cccc(Oc3ccccc3)c2)ccc1O | 16.3% (active)
Cc1nc2ccc(NC(=S)N3CCC(C)CC3)cc2nc1C | -0.26% (inactive)
CCc1ccc(CN(C)C(=O)C2CCC(=O)N(Cc3cccc(OC)c3)C2)nc1 (stereo not drawn) | 1.62% (inactive)
Cc1cccc(N2CCN(C(=O)CN(C)S(=O)(=O)c3ccc4c(c3)CCC(=O)N4)CC2)c1C | 0.4% (inactive)
CC1CCCCN1S(=O)(=O)c1ccc(S(=O)(=O)N(CC(=O)Nc2ccccc2)Cc2cccs2)cc1 (stereo not drawn) | -4.57% (inactive)
CCn1c(SCC(=O)c2ccc3ccccc3c2)nnc1-c1cccs1 | -0.65% (inactive)
CNc1nccc(-c2ccc(Cl)cc2)c1C#N | -0.74% (inactive)
O=C(Nc1nnc(SCc2ccc(Cl)cc2Cl)s1)C1COc2ccccc2O1 (stereo not drawn) | 15.3% (active)
O=C(NN=Cc1ccccc1O)NN=Cc1ccccc1O | 29.9% (active)
Cc1ccc(Nc2ccccc2N)cc1 | 0.92% (inactive)
CCOC(=O)N1CCN(C(=O)C(=O)Nc2sc3c(c2C#N)CC(C)(C)OC3)CC1 | -1.52% (inactive)
COc1ccc(C(=O)N2CCCCC2C(=O)Nc2ccc(-n3nc(C)cc3C)cc2)o1 (stereo not drawn) | 6.75% (inactive)
CN(C)/C=C(/C(=O)c1ccc(Cl)c(Cl)c1)c1nnnn1-c1ccccc1 | -0.1% (inactive)
Cc1[nH]nc(-c2ccc(OCc3cnn(-c4ccccc4)c3)cc2O)c1Oc1ccc(Cl)cc1 | 22.7% (active)
